High-throughput results (PubChem)
AMA1 RON2 block: AMA1-RON2 (P. falciparum) interaction inhibition; AlphaScreen AMA1-biotinylated RON2 peptide binding; Potency, µM (titrated, usually from 58.2 µM), without a hit: at the top dose activity change, negative = inhibition, actives largely listed as inhibitors; AID 720542; hit rate 0.2% among 360,000;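 further: 0% = vehicle wells and -100% = peptide control; nearly all actives have a fitted effect of over 45% in size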
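AMA1 (3D7) with his tag at 25 nM final met compounds first, then biotinylated RON2 peptide at 25 nM; detection used donor plus acceptor beads, 10 µg/mL apiece, read by AlphaScreen after 30 min at room temperature.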
Pf growth 96h: P. falciparum growth inhibition at 96 hour, primary screen for plastid delayed-death inhibitors; P. falciparum luciferase reporter growth, 96 h; Potency, µM (series often up to 28.7 µM), for inactives: at the highest dose activity change, negative = inhibition, most hits filed as inhibitors; hit rate 6.9% among 320,000; AID 504834
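Infected RBCs, 2% Hct / 0.05% parasitemia final; luciferase-reporter P. falciparum; cpd 96 h, 37 C, 5% CO2; luciferase detection reagent; luminescence.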
Pf growth 48h: inhibits P. falciparum growth in the first generation, 48 h | P. falciparum luciferase growth in erythrocytes, 48 h | Potency, µM (series often up to 28.7 µM), for the others: at the highest dose activity change, negative = inhibition, actives largely listed as inhibitors | hit rate 5.9% among 310,000 | AID 504832
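Cell-based growth assay: transgenic P. falciparum expressing firefly luciferase, cultured in red cells within RPMI 1640 containing 0.5% w/v Albumax, 24 mM bicarbonate and gentamycin. A drop in luciferase activity indicates inhibition.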
HCV inh: inhibitors of hepatitis C virus infection; Huh7.5.1 HCVcc-Cre infection, luciferase reporter, 44 h; hit rate 3.4% among 340,000; Potency, µM (top dose mostly 41.8 µM), for the others: at the highest dose activity change, negative = inhibition, usual class: inhibitors
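1,000 cells/well; 4 h culture; + compound; + HCVcc-Cre (~0.5 moi); 44 h; luciferase substrate, RT 15 min; read 15 sec.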
* = called active by the depositor; i = inactive; ? = inconclusive; · = no result given; [ ] = another dose, or the depositor's remark. Sampled rows, rich in hits. Any-hit rate of the full collection: about 11%. The call rests on the fitted dose curve; in most records, active means well fitted curve in the direction sought with a large enough effect; inconclusive means small, poorly fitted or top-dose-only effect, or another doubt; inactive means no such curve, though single readings can be large; an effect the other way counts as inactive or inconclusive. Unless noted, on the % scale 0 is the no-effect control and ±100 the full control effect; potency means the concentration at half of the fitted maximal effect.

SMILES | AMA1 RON2 block | Pf growth 96h | Pf growth 48h | HCV inh
CCOC(=O)c1c(C)[nH]c(C(=O)N/N=C\c2ccccc2O)c1C | 78% | ? | ? | ?
COC(=O)c1ccc(CNC(=O)COC(=O)C23CC4CC(CC(C4)C2)C3)cc1 | 7% | 28% | -1% | 1%
COc1ccc(Oc2coc3c(CN4CCOCC4)c(O)ccc3c2=O)cc1 | 17% | 2.9µM* | · | 2%
CC1CN(C(=O)CCC(=O)NCc2ccccc2Cl)c2ccccc2S1 (stereo not drawn) | 21% | 8.3µM* | -9% | -18%
Cc1ccc(N2C(=O)CS/C2=N\C(=S)Nc2ccccc2)cc1 | 22% | 4.1µM* | -19% | -20%
Cc1ccc(C(=O)N2CCN(C(=O)c3ccco3)CC2)cc1NC(=O)c1ccco1 | -5% | ? | 14% | 13%
O=C(O)CCCC(=O)N1N=C(c2ccccc2)CC1c1ccc2c(c1)OCO2 (stereo not drawn) | 7% | ? | ? | 2%
CCOC(=O)N1CCN(Cc2cccs2)CC1 | -22% | -9% | 21% | 5%
O=c1cc(N2CCCCC2)c(-c2ccccc2)nn1Cc1ccc(Cl)cc1 | 0% | -7% | 3% | -20%
CCSc1sccc1C1C(C#N)=C(N)N(c2cccnc2)C2=C1C(=O)CCC2 (stereo not drawn) | 47% | 239% | 12µM* | 20%
O=C(NC1CCCCC1)C(c1ccc2ncccc2c1)N(Cc1ccc2c(c1)OCO2)C(=O)c1cccs1 (stereo not drawn) | -17% | 5.9µM* | ? | ?
O=C(NCc1csc2ccccc12)Nc1cc(Cl)cc(Cl)c1 | -19% | ? | ? | ?
CCN(CC)S(=O)(=O)c1ccc(N/N=C/c2ccc(O)cc2O)nc1 | 5% | 3.7µM* | 2.3µM* | ?
OC1C2CN3CCN(C2)CC1(Cc1ccccc1)C3 (stereo not drawn) | -5% | ? | 23% | 7%
Cc1cc(N2CCOCC2)ccc1/C=C1\NC(=O)N(CC(=O)Nc2ccccc2C)C1=O | -9% | · | 29% | -27%
Cc1cccc(N(Cc2cc3ccccc3[nH]c2=O)S(=O)(=O)c2ccccc2)c1 | -20% | 10µM* | 15µM* | 28%
COc1cccc(C(=O)Nc2ccc(C(=O)c3ccccc3)cc2)c1 | -2% | ? | 3% | 10µM*
Cc1ccc2sc(N(CCCN(C)C)C(=O)c3nc4ccccc4s3)nc2c1C | -4% | -13% | ? | ?
CCOc1ccc(-n2c(C)c3c(C)nnc(C)c3c2C)cc1 | -7% | · | · | ·
COC(=O)C1=C(c2ccc(OC)c(OC)c2)C[C@@H]2CC[C@H]1N2C(=O)NCc1cc(C)oc1C(F)(F)F | -5% | ? | 9.3µM* | -23%
CN(C)[C@@H]1C(=O)C(C(N)=O)=C(O)[C@]2(O)C(=O)C3=C(O)c4c(O)ccc(Cl)c4[C@](C)(O)[C@H]3C[C@@H]12 | · | ? | -15%[12.8 µM] | ·
O=S1(=O)C=C[C@@H](COCc2ccccc2)N1Cc1ccc(Br)cc1 | 17% | · | · | ·
COc1ccc(N2CCN(C(=O)CSc3nnc4n3C(C)(C)Cc3ccccc3-4)CC2)cc1 | -2% | ? | 12µM* | ?
COc1ccc(N/C(C)=C/C(=O)c2ccccc2)cc1 | -12% | 12µM* | 191% | 10µM*
O=C(N/N=C/c1cc([N+](=O)[O-])ccc1O)Nc1ccccc1 | 45% | -14% | ? | -2%
SMILES | AMA1 RON2 block | Pf growth 96h | Pf growth 48h | HCV inh
Cc1ccc(NCc2nnc(SCC(=O)NNC(=O)Cc3ccccc3)n2C)cc1 | 85% | 38% | -7% | 15%
CCc1sc(C(=O)Nc2ccc(N3CCOCC3)cc2)cc1C | -25% | · | · | ?
COc1ccccc1NC(=O)/C(C#N)=C/c1ccc(OCCN2CCOCC2)c(OC)c1 | 13% | 3% | 8% | 1%
CCCCc1ccc(NC(=S)N2CCCC2)cc1 | -5% | ? | 6% | 8%
Oc1ccccc1CN(Cc1ccco1)CC(O)COCc1ccc(Cl)cc1 (stereo not drawn) | -5%[11.6 µM] | 2.1µM* | 2.9µM* | ?
CS(=O)(=O)N1CCN(c2ccccc2NC(=O)c2ccc(-c3ccc(Cl)cc3Cl)o2)CC1 | -4% | · | 12µM* | -5%
Cc1ccc(-c2csc(N(CCO)CCCn3c(C(F)(F)F)nc4ccccc43)n2)cc1 | 2% | 6.6µM* | ? | 10µM*
CCOc1ccc(CCNC(=O)COC(=O)/C=C/c2cccc(OC)c2)cc1OCC | -16% | ? | -4% | -29%
Cc1nn(C)c(C(=O)N2CCOCC2)c1Cl | 14% | ? | 22% | 18%
C#CC1CCCCC1NC(=O)Nc1cnccc1C(F)(F)F (stereo not drawn) | -22% | 0% | -13% | -2%
NCCCC[C@H]1CN=C(N)N1CCc1cccc2ccccc12 | 8% | · | · | 4%
COc1ccc(NC(=O)Cn2ncc(Cl)c(Cl)c2=O)cc1S(=O)(=O)N1CCOCC1 | -6% | ? | ? | 8.9µM*
CN(C)CCCN(C(=O)c1ccc2c(c1)CCCC2)c1nc2cc3c(cc2s1)OCO3 | -12% | 2.3µM* | 12µM* | ?
O=c1cc(N2CCCCC2)c(-c2ccccc2)nn1Cc1c(Cl)cccc1Cl | -1% | 10µM* | ? | ?
COc1ccc(CNC(=O)C(=O)NCCC2CCCCN2S(=O)(=O)c2ccccc2)cc1 (stereo not drawn) | -14% | ? | 12µM* | ?
CCn1c(SCc2nnc(-c3ccccc3)o2)nc2c1c(=O)n(C)c(=O)n2C | · | 6.6µM* | 9% | 5%
O=C(Nc1cccc(NC(=O)c2ccccc2Cl)c1)c1ccc([N+](=O)[O-])o1 | -5% | 5% | ? | 10µM*
COc1ccc(NC(=O)C2CCN(c3ncnc4c3nc3n4CCCCC3)CC2)cc1Cl | -3% | 10% | ? | ?
OCCC1CCCCN1CC(O)COCc1ccc(Cl)cc1 (stereo not drawn) | -17% | 15% | 5% | -14%
COc1cccc(NC(=O)NCc2ccccn2)c1 | -5% | 2.1µM* | 23% | -1%
O=C(c1cc(Cl)c(=O)n(Cc2ccc(Cl)cc2)c1)N1CCOCC1 | 0% | 23% | -17% | 3%
COc1ccccc1OCCNC(=O)c1ccc(NC(=O)CC2SC(N3CCCC3)=NC2=O)cc1 (stereo not drawn) | -12% | · | · | -11%
O=C(NCc1ccccc1)c1ccc(NC(=O)c2ccccc2F)cc1 | 13% | ? | -6% | -12%
CCN(CC(=O)NC1CCS(=O)(=O)C1)c1ccc(S(=O)(=O)N(CC)CC)cc1[N+](=O)[O-] (stereo not drawn) | 2% | · | · | 14%
CCN(C(=O)CSc1nc2ccc([N+](=O)[O-])cc2s1)C1CCS(=O)(=O)C1 (stereo not drawn) | -1% | 12µM* | ? | -7%
CC(C)Cn1c(=O)c(C(=O)Nc2ccncc2)c(O)c2ccccc21 | 46% | · | · | 10µM*
O=C(NC1CCCCC1)C(c1ccncc1)N(Cc1ccccc1)C(=O)c1ccc(-c2ccccc2)[nH]1 (stereo not drawn) | -27% | -3% | ? | 13µM*
CC(C)C(NC(N)=O)C(=O)NC1CCCCC1 (stereo not drawn) | · | 24% | 0% | ·
